The list is not random: actives were taken first. Their share in the collection is about 1.8%.
MLL AF4-AF9 inh: MLL-AF4/AF9 protein interaction inhibition; AlphaScreen, biotin-AF4 peptide binding to FLAG-AF9; hit rate 0.47% among 350,000; inhibition, % at 10 µM; P42568;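 active = every replicate reaching a set inhibition limit, whatever the replicate mean, cut at about 25% in these data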;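 note: 0% = plate neutral control median and 100% = total signal loss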
DENV2 CPE: protects cells from dengue virus 2 cytopathic effect; CPE inhibition, % at 9.99 µM; hit rate 1.7% among 350,000; DENV2-infected cells, cytopathic effect rescue, plate reader; in the data active = CPE inhibition above about 20%, passing the limit was not always enough; tested in BHK-21 cells;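 note: 0% = median of neutral control wells and 100% = median of positive control wells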
ERp5 block: inhibitors of human ERp5; hit rate 0.05% among 350,000; inhibition, % at 9.99 µM; Q15084; ERp5 insulin aggregation, absorbance 650 nm, 90 min;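 active = mean replicate inhibition above about 25%, with every replicate also reaching it, limit read from the data, passing the limit was not always enough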
PDI turbidity: blocks human protein disulfide isomerase activity | P07237 | PDI insulin aggregation turbidity, A650, 90 min | inhibition, % at 10 µM | hit rate 0.052% among 350,000;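 active = mean inhibition across replicates of 30% or more, whatever share of single replicates reach that level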
Target sequence (P07237 whole entry, looked up): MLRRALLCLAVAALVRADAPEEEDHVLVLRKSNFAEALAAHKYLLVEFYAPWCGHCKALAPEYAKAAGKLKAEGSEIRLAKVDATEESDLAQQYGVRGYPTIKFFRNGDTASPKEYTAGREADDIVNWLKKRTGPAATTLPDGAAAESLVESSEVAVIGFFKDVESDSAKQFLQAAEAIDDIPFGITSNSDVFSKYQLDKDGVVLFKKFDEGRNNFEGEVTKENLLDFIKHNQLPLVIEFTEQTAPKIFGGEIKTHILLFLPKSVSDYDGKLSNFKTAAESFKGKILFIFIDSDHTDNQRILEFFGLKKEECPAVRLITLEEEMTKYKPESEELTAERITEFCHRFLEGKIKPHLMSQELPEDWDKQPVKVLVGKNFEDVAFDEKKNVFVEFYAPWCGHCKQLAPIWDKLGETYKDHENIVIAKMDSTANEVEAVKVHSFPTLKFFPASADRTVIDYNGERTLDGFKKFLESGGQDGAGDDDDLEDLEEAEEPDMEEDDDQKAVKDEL
ERAP1 inh: blocks human ERAP1 aminopeptidase activity. AID 652197. hit rate 0.15% among 340,000. recombinant ERAP1, Leu-AMC fluorescence, 60 min. inhibition, % at 10.7 µM. Q9NZ08;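 active = mean replicate inhibition of at least 30%, or all replicates individually reaching that 30% level; inactive = mean below 30% and not every replicate reaching it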;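 note: 0% = neutral control wells and 100% = L-leucinethiol positive control wells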
* = called active by the depositor; ! = not confirmed by another sample.

What do the screens show for `CNC[C@@H]1Oc2c(NC(=O)c3nc4ccccc4s3)cccc2C(=O)N([C@H](C)CO)C[C@@H]1C`?
MLL AF4-AF9 inh: 0; DENV2 CPE: -2; ERp5 block: -1; ERAP1 inh: -4

What do the screens show for `C[C@H](CO)N1C[C@H](C)[C@H](CN(C)Cc2ccc(C(F)(F)F)cc2)Oc2c(NC(=O)c3nc4ccccc4s3)cccc2C1=O`?
MLL AF4-AF9 inh: -1; DENV2 CPE: -2; ERp5 block: -3; ERAP1 inh: -1

How did C[C@@H]1CCCCO[C@H](CN(C)S(C)(=O)=O)[C@@H](C)CN([C@@H](C)CO)C(=O)c2cc(NC(=O)Nc3cccc4ccccc34)ccc2O1 do in these assays?
MLL AF4-AF9 inh: 7; DENV2 CPE: 0; ERp5 block: 0; ERAP1 inh: -1

Results for COCC(=O)N1CC[C@@H]2[C@H]1c1cc(-c3cccc(C#N)c3)ccc1N[C@@H]2CO ?
MLL AF4-AF9 inh: -1; DENV2 CPE: -3; ERp5 block: -1; ERAP1 inh: 0

How did C[C@@H]1CN([C@H](C)CO)C(=O)CCCn2nncc2CO[C@@H]1CN(C)Cc1cccc(O)c1 do in these assays?
MLL AF4-AF9 inh: 0; DENV2 CPE: 0; ERp5 block: -6; ERAP1 inh: 1

What do the screens show for `Cc1ccc(S(=O)(=O)N(C)C[C@@H]2Oc3ccc(NC(=O)c4ccncc4)cc3CC(=O)N([C@@H](C)CO)C[C@@H]2C)cc1`?
MLL AF4-AF9 inh: 0; DENV2 CPE: 57*; ERp5 block: 6; ERAP1 inh: 1

Results for Cc1ccc(CNC(=O)C2CCC(=O)N(CCc3ccccn3)C2)s1 (configuration not stated) ?
MLL AF4-AF9 inh: -3; DENV2 CPE: 33*; ERp5 block: -2; PDI turbidity: 1; ERAP1 inh: -4

Results for Cc1cccc(C)c1NC(=O)CSc1nnc(NC(=O)c2ccccc2C(=O)O)s1 ?
MLL AF4-AF9 inh: 0; DENV2 CPE: 0; ERp5 block: -2; PDI turbidity: 4; ERAP1 inh: 45*

What do the screens show for `CC(=O)NC(CC(=O)NNC(=O)C(C)Oc1ccccc1F)c1ccccc1` (configuration not stated)?
MLL AF4-AF9 inh: 5; DENV2 CPE: inconclusive; ERp5 block: 9; PDI turbidity: -7; ERAP1 inh: 4

How did CNC[C@@H]1Oc2ccc(NS(=O)(=O)c3ccc(C)cc3)cc2CC(=O)N([C@H](C)CO)C[C@H]1C do in these assays?
MLL AF4-AF9 inh: -2; DENV2 CPE: 42*; ERp5 block: -6; ERAP1 inh: 2

What do the screens show for `CCC(=O)N(C)C[C@H]1Oc2cc(-c3ccccc3)ccc2S(=O)(=O)N([C@H](C)CO)C[C@H]1C`?
MLL AF4-AF9 inh: 1; DENV2 CPE: 3; ERp5 block: 0; ERAP1 inh: 0

What do the screens show for `CCOC(=O)C1=C(C)NC(=O)C(C#N)C1c1ccncc1` (configuration not stated)?
MLL AF4-AF9 inh: 3; DENV2 CPE: 36*; ERp5 block: -4; PDI turbidity: 2; ERAP1 inh: 6

What do the screens show for `O=C(NCCN1CCCCC1)Nc1ccc(F)c(Cl)c1`?
PDI turbidity: 17

Results for CN1CCN(c2ccc3c(c2)OC[C@@H](Cc2ccccc2)NS3(=O)=O)CC1 ?
MLL AF4-AF9 inh: -2; DENV2 CPE: -6; ERp5 block: -4

How did CC(C)[C@@H](C(=O)NC1CCN(Cc2ccccc2)CC1)N1C(=O)N2CCc3c([nH]c4ccccc34)[C@@]2(C)C1=O do in these assays?
MLL AF4-AF9 inh: 27*; DENV2 CPE: 39*; ERp5 block: 2; ERAP1 inh: 12

How did C[C@@H]1CN([C@H](C)CO)C(=O)Cc2cc(NC(=O)CCCCCC(=O)Nc3ccccc3N)ccc2O[C@H]1CN(C)S(C)(=O)=O do in these assays?
MLL AF4-AF9 inh: 0; DENV2 CPE: 4; ERp5 block: -5; ERAP1 inh: 1

How did O=C(C[C@H]1C=C[C@H](NS(=O)(=O)c2ccccc2)[C@H](CO)O1)N1CCc2ccccc2C1 do in these assays?
MLL AF4-AF9 inh: -7; DENV2 CPE: -5; ERp5 block: -3; ERAP1 inh: -2

How did Cc1ccccc1-c1ccc([C@@H]2[C@H](CO)N3CCCCN(C(=O)Nc4cccc(F)c4)C[C@@H]23)cc1 do in these assays?
MLL AF4-AF9 inh: 9; DENV2 CPE: 38*; ERp5 block: 1; ERAP1 inh: 0

Results for C[C@H]1CN([C@@H](C)CO)S(=O)(=O)c2ccc(C3=CCCCC3)cc2O[C@@H]1CN(C)C(=O)c1ccccc1 ?
MLL AF4-AF9 inh: 4; DENV2 CPE: -9; ERp5 block: 13; ERAP1 inh: 6

How did O=C(CCC1CCCCC1)NCCN1C2=NC[C@H](Cc3ccc(O)cc3)N2C[C@H]1Cc1ccc(O)cc1 do in these assays?
MLL AF4-AF9 inh: 14; DENV2 CPE: -4; ERp5 block: 0; PDI turbidity: 34*; ERAP1 inh: 0

What do the screens show for `O=S(=O)(Nc1ccc(C(O)(C(F)(F)F)C(F)(F)F)cc1)c1ccc(Cl)c2nonc12`?
PDI turbidity: 34*

What do the screens show for `Cc1cc(C(=O)Nc2cccc3c2O[C@H](CN(C)C(=O)NC2CCCCC2)[C@@H](C)CN([C@H](C)CO)C3=O)n(C)n1`?
MLL AF4-AF9 inh: -11; DENV2 CPE: 37*; ERp5 block: 2; ERAP1 inh: 3

What do the screens show for `COCC(=O)N(C)C[C@H]1Oc2cc(-c3ccncc3)ccc2S(=O)(=O)N([C@@H](C)CO)C[C@H]1C`?
MLL AF4-AF9 inh: -3; DENV2 CPE: -8; ERp5 block: 0; ERAP1 inh: 0

What do the screens show for `O=C(NC1CCCC1)N1CC2(C1)[C@H](c1ccccc1)[C@@H](CO)N2CC1CCOCC1`?
MLL AF4-AF9 inh: -1; DENV2 CPE: 38*; ERp5 block: 0; ERAP1 inh: -1

How did C[C@H]1CN([C@@H](C)CO)C(=O)Cc2cc(NS(C)(=O)=O)ccc2O[C@H]1CN(C)C(=O)NC1CCCCC1 do in these assays?
MLL AF4-AF9 inh: -2; DENV2 CPE: 7; ERp5 block: 6; ERAP1 inh: -2

How did COC(=O)C1=C(C)N(Cc2ccccc2C(F)(F)F)C(=NCc2ccc(OC)cc2)NC1c1ccccc1 (configuration not stated) do in these assays?
DENV2 CPE: 42*; ERp5 block: 8; ERAP1 inh: 1

Results for C[C@H](CO)N1C[C@H](C)[C@H](CN(C)C(=O)Nc2ccccc2)Oc2ccc(NC(=O)CCCCCC(=O)Nc3ccccc3N)cc2C1=O ?
MLL AF4-AF9 inh: 0; DENV2 CPE: 52*; ERp5 block: 5; ERAP1 inh: -1
